Data: PubChem BioAssay (NCI)
About 79,000 compounds went through this panel and 15% of them were active in at least one assay; those are over-represented in the sample as a whole. A number with no mark means an inactive call. Calls of active or inactive are those of the source. Rule as the data show it: active = growth inhibition above about 70%; inactive = the rest.

assay: NCI Yeast Anticancer Drug Screen. Data for the mlh1 rad18 strain (AID 175); settings: S. cerevisiae mlh1 rad18 strain growth inhibition; at 50.0 µM; hits give high values
Method in brief: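 Genetically defined yeast (DNA repair-deficient) exposed to compounds; growth inhibition determined relative to vehicle.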

Compound | growth inhibition
NS(=O)(=O)c1ccc(NC(=O)c2cccn3c(=O)c4ccccc4nc23)cc1 | 14.9%
Cc1cc2ccccc2c[n+]1CC(=O)CC([O-])(C(F)(F)F)C(F)(F)F | -14.9%
Brc1ccc(-c2[nH]c3ccccc3c2N=Nc2ccccc2)cc1 | -56.7%
C1CCC2(CC1)CCCO2 | 19.4%
CCOC(O)C(F)(F)F (configuration not stated) | 13.2%
CCOC(=O)c1ccnc(F)c1 | 3.6%
O=C(O)c1ccccc1/C=N\N(CCO)C1=NCCN1 | 19%
OC(COc1ccc2ccccc2c1)COc1ccc2ccccc2c1 | -5.8%
O=C(CN1CCN(c2ccccc2)CC1)N1CCc2c([nH]c3ccccc23)C1c1cccnc1 (configuration not stated) | -21.6%
CCc1nc(N)nc(N)c1-c1ccc2nn(-c3ccccc3)[n+]([O-])c2c1 | 4.85%
O=C(CCCO)c1nc2ccccc2s1 | 4.7%
COc1ccc2c(c1OC)C(Cc1ccccc1)N1CCc3cc4c(cc3C1C2)OCO4 (configuration not stated) | 77.8% (active)
CC(c1ccccc1)C1OCCO1 (configuration not stated) | 28.7%
O=C1c2ccccc2-c2cccc3ccc(-c4ccccc4)c1c23 | 12.5%
O=[N+]([O-])c1ccc(NC(CO)C(O)C(O)C(O)CO)c([N+](=O)[O-])c1 (configuration not stated) | -7.4%
CC(=O)Nc1ccc(S(=O)(=O)N=S(C)C)cc1 | 13.8%
CNC(=O)C(C)Oc1ccc(OCC2CCCCC2)cc1 (configuration not stated) | -55.6%
Cc1cccc(Cl)c1NC(=O)C(Cl)Cl | 14.9%
COc1cc(/C=C/C=C(C(=O)O)C(=O)O)cc(OC)c1OC | -4.45%
COC(=O)C1Cc2cc3c(cc2C1=O)CCC3 (configuration not stated) | -5.45%
CCOC(=O)Nc1ccc(C2OCCS2)cc1 (configuration not stated) | 10.2%
CC[C@@H]1CN(C)[C@H]2Cc3c([nH]c4ccccc34)C(=O)C[C@H]1C2C(=O)OC (some centres not stated) | 18.7%
